From PubChem BioAssay
The source made the active and inactive calls.

Experiments:
[1] = system: Plasmodium falciparum Sir2 (PF13_0152, Sir2A); test: pfSir2 binders on small-molecule microarrays, primary screen, biochemical, small-molecule microarray, 635 nm fluorescence (AID 1098); settings: small-molecule microarray binding, fluorescence 635 nm; higher = more signal;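 further: score merges spot fluorescence intensity with its signal-to-noise ratio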
[2] = small-molecule microarray binders of probe aDKK1, primary screen, biochemical, biotinylated probe, 635/667 nm fluorescence (AID 1099); settings: higher = more signal;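 further: score merges 667nm spot fluorescence with signal to noise across triplicate slides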
[3] = small-molecule microarray binders of probe aCHRDL2, primary screen, biochemical, biotinylated probe, 635/667 nm fluorescence (AID 1100); settings: higher = more signal
[4] = splicing luciferase reporter signal modulators, primary screen, spliceosome inhibition project, cell-based, HEK293, splice +/- reporter (AID 1101); settings: luminescence, 24 h, higher = more signal, called active from +8 up or from −8 down;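 further: HEK293 cells carrying a splicing-competent luciferase reporter gene; test concentration not given here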
[5] = target: Fibroblast growth factor 10 (Homo sapiens) (UniProt O15520); test: FGF10 binders on small-molecule microarrays, primary screen, biochemical, small-molecule microarray, 635 nm fluorescence (AID 1102); settings: FGF10 binding, fluorescence 635 nm, higher = more signal
Sequence of Fibroblast growth factor 10 (Homo sapiens) (O15520 whole entry, looked up): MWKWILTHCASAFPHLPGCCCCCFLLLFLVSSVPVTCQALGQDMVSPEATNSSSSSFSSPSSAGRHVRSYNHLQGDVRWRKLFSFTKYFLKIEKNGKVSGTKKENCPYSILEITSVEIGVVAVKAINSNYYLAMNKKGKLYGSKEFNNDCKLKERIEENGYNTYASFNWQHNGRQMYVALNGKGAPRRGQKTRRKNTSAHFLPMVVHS

[6] = system: glycogen synthase kinase-3 (GSK3A per assay name; protocol says GSK3B); test: GSK3 binders on small-molecule microarrays, primary screen, biochemical, small-molecule microarray, 635 nm fluorescence, GSK3A (AID 1103); settings: small-molecule microarray binding, fluorescence 635 nm; higher = more signal; further: the record names both GSK3A and GSK3B
[7] = target: Epidermal growth factor receptor (Homo sapiens) (UniProt P00533); test: EGFR binders on small-molecule microarrays, primary screen, biochemical, small-molecule microarray, 635 nm fluorescence (AID 1104); settings: EGFR binding, higher = more signal;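 further: score merges 667 nm emission intensity with spot signal to noise over triplicate slides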
Sequence of Epidermal growth factor receptor (Homo sapiens) (P00533 whole entry, looked up): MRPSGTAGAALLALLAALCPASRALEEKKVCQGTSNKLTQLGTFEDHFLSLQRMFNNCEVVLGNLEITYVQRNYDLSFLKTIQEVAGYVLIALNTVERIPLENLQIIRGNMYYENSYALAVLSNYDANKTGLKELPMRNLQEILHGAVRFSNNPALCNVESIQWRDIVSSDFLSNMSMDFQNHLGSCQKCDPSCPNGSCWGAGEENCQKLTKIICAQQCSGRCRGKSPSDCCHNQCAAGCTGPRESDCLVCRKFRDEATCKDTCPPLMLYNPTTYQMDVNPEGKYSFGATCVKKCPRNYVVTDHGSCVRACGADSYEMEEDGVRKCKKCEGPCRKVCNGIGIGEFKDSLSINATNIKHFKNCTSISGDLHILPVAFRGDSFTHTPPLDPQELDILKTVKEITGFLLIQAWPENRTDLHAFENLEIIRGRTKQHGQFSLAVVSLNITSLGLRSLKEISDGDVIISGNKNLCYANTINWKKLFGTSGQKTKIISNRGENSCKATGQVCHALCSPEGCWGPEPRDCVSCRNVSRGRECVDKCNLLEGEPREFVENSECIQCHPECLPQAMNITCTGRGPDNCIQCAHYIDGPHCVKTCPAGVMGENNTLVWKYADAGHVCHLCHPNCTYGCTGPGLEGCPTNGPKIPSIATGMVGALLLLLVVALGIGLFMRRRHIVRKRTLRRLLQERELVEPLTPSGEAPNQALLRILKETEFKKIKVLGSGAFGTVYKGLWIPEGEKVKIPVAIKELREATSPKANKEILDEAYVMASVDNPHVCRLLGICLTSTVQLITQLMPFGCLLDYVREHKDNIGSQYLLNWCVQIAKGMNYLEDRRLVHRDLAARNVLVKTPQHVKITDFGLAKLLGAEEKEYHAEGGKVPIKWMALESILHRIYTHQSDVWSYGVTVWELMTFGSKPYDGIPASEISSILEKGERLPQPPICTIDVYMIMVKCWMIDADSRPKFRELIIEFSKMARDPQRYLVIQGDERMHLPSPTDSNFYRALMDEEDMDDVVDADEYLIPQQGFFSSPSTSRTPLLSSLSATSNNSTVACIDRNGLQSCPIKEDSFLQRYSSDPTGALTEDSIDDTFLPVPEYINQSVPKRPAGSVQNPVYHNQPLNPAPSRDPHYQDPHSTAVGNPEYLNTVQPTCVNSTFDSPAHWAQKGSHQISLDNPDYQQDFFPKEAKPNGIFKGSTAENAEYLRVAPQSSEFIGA

[8] = target: Follistatin-related protein 3 (Homo sapiens) (UniProt O95633); test: FSTL3 binders on small-molecule microarrays, primary screen, biochemical, small-molecule microarray, 635 nm fluorescence (AID 1105); settings: FSTL3 binding, higher = more signal;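 further: score merges emission near 667 nm and signal to noise per printed spot across three slides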
Sequence of Follistatin-related protein 3 (Homo sapiens) (O95633 whole entry, looked up): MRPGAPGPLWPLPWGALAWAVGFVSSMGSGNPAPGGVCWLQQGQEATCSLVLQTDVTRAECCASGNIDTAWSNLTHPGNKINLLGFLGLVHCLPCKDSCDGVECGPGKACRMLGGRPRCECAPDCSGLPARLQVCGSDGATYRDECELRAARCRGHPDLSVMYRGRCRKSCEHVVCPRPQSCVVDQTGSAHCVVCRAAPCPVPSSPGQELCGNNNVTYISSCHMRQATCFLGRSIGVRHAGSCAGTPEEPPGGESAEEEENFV

[9] = target: Dickkopf-related protein 1 (Homo sapiens) (UniProt O94907); test: DKK1 binders on small-molecule microarrays, primary screen, biochemical, small-molecule microarray, 635 nm fluorescence scan (AID 1106); settings: DKK1 binding, higher = more signal;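 further: score merges emission near 667 nm with signal to noise over three replicate slides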
Sequence of Dickkopf-related protein 1 (Homo sapiens) (O94907 whole entry, looked up): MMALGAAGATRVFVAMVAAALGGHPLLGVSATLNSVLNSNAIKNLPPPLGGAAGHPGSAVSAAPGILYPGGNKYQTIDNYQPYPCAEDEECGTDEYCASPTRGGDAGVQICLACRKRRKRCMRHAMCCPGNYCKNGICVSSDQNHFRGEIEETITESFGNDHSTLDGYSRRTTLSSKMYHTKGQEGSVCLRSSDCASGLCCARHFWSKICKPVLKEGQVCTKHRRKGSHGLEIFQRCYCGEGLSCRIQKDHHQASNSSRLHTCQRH

[10] = system: Inhibin beta A chain (activin A); test: INHBA (activin A) binders on microarrays, primary screen, biochemical, small-molecule microarray, 635 nm fluorescence scan (AID 1107); settings: small-molecule microarray binding, higher = more signal;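 further: mouse activin A protein probed at 4.33 µg/mL on printed slides; score merges bound-protein fluorescence near 667 nm with spot signal-to-noise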
[11] = system: Human papillomavirus type 1a protein E7 (residues 44-93); test: HPV1a E7 fragment binders on microarrays, primary screen, biochemical, small-molecule microarray, residues 44-93, 635 nm fluorescence (AID 1108); settings: small-molecule microarray binding, fluorescence 635 nm; higher = more signal;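 further: E7 fragment applied at 1 µg/mL in TBST for 1 h at 4 C; score combines spot fluorescence with its signal to noise ratio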
[12] = modulators of HCV replicon luciferase signal, primary screen, HCV replication inhibitor project, Huh7 cells, luciferase reporter (AID 1109); settings: 48 h, higher = more signal;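 further: huh7 hepatoma cells harbouring a luciferase neomycin HCV replicon reporter; luciferase luminescence as measure of HCV replicon replication; test concentration not given here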
[13] = target: Left-right determination factor 2 (Homo sapiens) (UniProt O00292); test: LEFTY2 binders on small-molecule microarrays, primary screen, biochemical, small-molecule microarray, 635 nm fluorescence scan (AID 1110); settings: LEFTY2 binding, higher = more signal
Sequence of Left-right determination factor 2 (Homo sapiens) (O00292 whole entry, looked up): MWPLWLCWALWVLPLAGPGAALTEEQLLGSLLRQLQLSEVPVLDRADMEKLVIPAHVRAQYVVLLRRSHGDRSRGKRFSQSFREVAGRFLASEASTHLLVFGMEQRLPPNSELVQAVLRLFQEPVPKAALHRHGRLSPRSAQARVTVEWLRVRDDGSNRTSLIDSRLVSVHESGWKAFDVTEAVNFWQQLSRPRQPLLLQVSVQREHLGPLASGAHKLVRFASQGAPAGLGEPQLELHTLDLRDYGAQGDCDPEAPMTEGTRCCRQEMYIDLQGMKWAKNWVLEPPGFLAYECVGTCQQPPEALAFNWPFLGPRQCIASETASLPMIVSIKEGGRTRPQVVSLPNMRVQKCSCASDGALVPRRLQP

[14] = target: Calmodulin-1 (Homo sapiens) (UniProt P0DP23); test: CALM1 binders on microarrays, EGTA buffer, profiling panel, biochemical, small-molecule microarray, Cy5-labelled CALM1 (AID 1111); settings: Cy5-CALM1 binding fluorescence, higher = more signal;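 further: labelled calmodulin applied in Tris saline Tween buffer holding calcium plus EGTA and DTT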
[15] = target: Calmodulin-1 (Homo sapiens) (UniProt P0DP23); test: calcium-bound CALM1 binders on microarrays, profiling panel, artefact control for SMM control-protein annotation, biochemical, small-molecule microarray, Cy5-labelled CALM1, plus calcium (AID 1112); settings: Cy5-CALM1 binding fluorescence, higher = more signal;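 further: score merges spot fluorescence with signal to noise from triplicate slides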
[16] = small-molecule microarray binders of probe aWnt5a, primary screen, biochemical, biotinylated probe, 635/667 nm fluorescence (AID 1113); settings: higher = more signal;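 further: score merges 667 nm fluorescence intensity with signal-to-noise per printed feature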
[17] = small-molecule microarray binders of probe aShh, primary screen, biochemical, biotinylated probe, 635/667 nm fluorescence (AID 1114); settings: higher = more signal;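 further: probe is biotin-labelled aShh protein from a stem cell growth factor screen; measures binding of labelled protein to compounds printed on the slide; score merges feature fluorescence at 667 nm with signal-to-noise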
[18] = small-molecule microarray binders of probe aNog, primary screen, biochemical, biotinylated probe, 635/667 nm fluorescence (AID 1115); settings: higher = more signal;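 further: probe is biotinylated aNog protein used at 0.15 µg/mL for 1 h at 4 C; z-score combines 667 nm fluorescence of each spot with its signal to noise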
[19] = target: Torsin-1A-interacting protein 1 (Homo sapiens) (UniProt Q5JTV8); test: LAP1 binders from COS7 cell lysate, primary screen, small-molecule microarray, 635/667 nm fluorescence (AID 1116); settings: COS7-hLAP1 lysate binding, 635 nm fluorescence, higher = more signal
Sequence of Torsin-1A-interacting protein 1 (Homo sapiens) (Q5JTV8 whole entry, looked up): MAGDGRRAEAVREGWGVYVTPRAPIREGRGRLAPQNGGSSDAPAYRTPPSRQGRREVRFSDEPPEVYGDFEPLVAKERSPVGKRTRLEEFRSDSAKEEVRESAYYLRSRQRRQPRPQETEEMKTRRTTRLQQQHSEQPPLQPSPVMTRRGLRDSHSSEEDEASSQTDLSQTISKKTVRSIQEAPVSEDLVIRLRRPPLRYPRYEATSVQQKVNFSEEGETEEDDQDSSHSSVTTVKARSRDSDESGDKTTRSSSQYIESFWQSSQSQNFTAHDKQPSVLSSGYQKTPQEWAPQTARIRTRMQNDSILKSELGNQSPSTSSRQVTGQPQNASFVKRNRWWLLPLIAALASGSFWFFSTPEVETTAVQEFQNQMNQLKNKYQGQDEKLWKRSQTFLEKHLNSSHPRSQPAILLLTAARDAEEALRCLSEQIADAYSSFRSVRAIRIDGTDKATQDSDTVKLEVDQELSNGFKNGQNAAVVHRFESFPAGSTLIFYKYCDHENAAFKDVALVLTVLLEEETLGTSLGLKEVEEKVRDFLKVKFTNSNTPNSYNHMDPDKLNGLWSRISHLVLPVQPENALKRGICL

[20] = target: Alpha-bungarotoxin (Bungarus multicinctus) (UniProt P60615); test: alpha-bungarotoxin binders on microarray, profiling panel, artefact control for SMM control protein annotation, biochemical, small-molecule microarray, Alexa647 label, 635/667 nm fluorescence (AID 1117); settings: alpha-BTX-A647 binding fluorescence, higher = more signal
Sequence of Alpha-bungarotoxin (Bungarus multicinctus) (P60615 whole entry, looked up): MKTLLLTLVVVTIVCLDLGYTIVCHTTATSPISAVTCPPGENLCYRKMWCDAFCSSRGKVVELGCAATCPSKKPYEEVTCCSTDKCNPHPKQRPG

Row | Structure (SMILES) | composite z-score [1] | composite z-score [2] | composite z-score [3] | z-score [4] | composite z-score [5] | composite z-score [6] | composite z-score [7] | composite z-score [8] | composite z-score [9] | composite z-score [10] | composite z-score [11] | z-score [12] | composite z-score [13] | composite z-score [14] | composite z-score [15] | composite z-score [16] | composite z-score [17] | composite z-score [18] | composite z-score [19] | composite z-score [20]
1 | CCCNC(=O)[C@@]1(Sc2ccc(C)cc2)CC(=O)N(Cc2cc(C(F)(F)F)cc(C(F)(F)F)c2)[C@@H]1c1ccc(CO)cc1I | 1.24 | 0.832 | 1.11 | -2.39 (inactive) | -0.544 | -0.656 | -0.711 | -0.372 | -0.799 | 1.08 | -0.536 | -1.41 | -1.58 | 1.54 | 1.11 | -0.0512 | 0.0141 | 0.573 | 1.68 | 0.521
2 | COCCOC(=O)N1C(=O)[C@@]2(c3cc(C#CC4(O)CCCCCC4)ccc31)[C@H](c1ccc(O)cc1)N1[C@H](c3ccccc3)[C@H](c3ccccc3)OC(=O)[C@H]1[C@@H]2C(N)=O | 0.98 | 0.106 | 0.375 | -0.652 (inactive) | 0.744 | 0.0417 | 0.0818 | 0.585 | 0.577 | 0.311 | 1.06 | -0.0511 | -0.0539 | 2.23 | 0.0903 | 0.0719 | -0.223 | 0.725 | 0.852 | 1.97
3 | COc1ccc([Si](C)(C)[C@H]2[C@H](CCO)O[C@@]3(C(=O)N(Cc4ccc(N5C(=O)c6cccc7cccc5c67)cc4)c4ccccc43)[C@@H]2C)cc1 | 0.706 | 0.147 | 0.742 | -2.46 (inactive) | -0.0426 | -0.603 | -0.482 | -0.959 | -0.397 | 0.48 | 0.0848 | -4.78 | -0.385 | 1.57 | 1.28 | -0.129 | -0.138 | 0.467 | 0.18 | 1.05
4 | CC(=O)OC(C/C=C\B1OC(C)(C)C(C)(C)O1)c1ccccc1 (stereo not given) | -0.552 | -0.264 | 0.281 | -2.42 (inactive) | -0.704 | -0.138 | 0.247 | 0.173 | 0.0618 | 1.38 | -0.328 | 0.386 | 0.149 | -1.33 | -0.664 | -0.152 | -0.0813 | -0.405 | -0.0001 | -0.236
5 | CCCCCN1CC=CC23O[C@@H]4/C=C\CCC(C)OC(=O)C4[C@H]2C(=O)N(CCO)[C@@H]3C1=O (stereo not given in full) | 1.3 | -0.205 | 0.791 | -0.688 (inactive) | -0.825 | -0.413 | -1.81 | -1.13 | -1.2 | 1.57 | 0.408 | 0.382 | -1.43 | -0.659 | -0.295 | -0.176 | -0.279 | 0.552 | -0.0418 | -1.7
6 | CC(C)(C)OC(=O)CC[C@]1(C(=O)NCc2ccccc2)N=C(c2ccc(OCCCO)cc2)O[C@H]1c1ccccc1N=[N+]=[N-] | 1.02 | 1.36 | 1.35 | -2.19 (inactive) | 1.21 | 1.29 | -0.0113 | 1 | 0.496 | 0.947 | -0.385 | -0.5 | 0.478 | 2.14 | 0.756 | 0.17 | 0.57 | 1.11 | 1.63 | 2.77
7 | CC(C)C[C@@H]1NC(=O)[C@@]23C(=O)N[C@@H](Cc4ccccc4)C2[C@H](C)[C@@]2(C)O[C@H]2C3/C=C/C/C=C\CNC(=O)[C@H](Cc2ccccc2)NC1=O (stereo not given in full) | 0.608 | -0.117 | -0.417 | -0.639 (inactive) | 0.286 | 0.151 | 0.137 | 0.315 | 0.335 | 1.49 | -1.3 | -2.08 | 0.534 | -0.388 | -0.485 | -0.152 | -0.2 | -0.194 | 0.569 | 0.792
8 | CCOC(=O)C[C@H]1[C@H](OC(=O)c2cc3ccccc3oc2=O)[C@@H](NC(=O)c2ccccc2)c2cc(OCCCO)ccc2N1C(=O)Cc1ccc(OC)cc1 | 0.575 | 0.33 | -0.194 | -1.78 (inactive) | 0.905 | 0.714 | 0.433 | 0.909 | 0.511 | 0.506 | 0.378 | -0.824 | 0.357 | 0.163 | -0.422 | -0.182 | -0.138 | 0.23 | 0.44 | 0.693
9 | COC(=O)C(CC#Cc1ccc2c(c1)[C@]1(C(=O)N2)[C@H](c2ccccc2OCCO)N2[C@H](c3ccccc3)[C@H](c3ccccc3)OC(=O)[C@H]2[C@@H]1C(=O)N1CCCCCCC1)C(=O)OC | 2.12 | 3.07 | 1.7 | -1.09 (inactive) | 1.55 | 1.47 | 1.91 | 1.77 | 2.52 | 1.79 | 1.48 | -1.95 | 1.73 | 3.07 | 1.76 | 1.46 | 2.72 | 3.54 | 5.82 | 3.89
10 | COCCOC(=O)N1C(=O)[C@@]2(c3cc(C#CCNC(N)=O)ccc31)[C@H](c1ccccc1OCCO)N1[C@H](c3ccccc3)[C@H](c3ccccc3)OC(=O)[C@H]1[C@@H]2C(=O)Nc1nc2ccccc2s1 | 0.852 | 0.868 | 1.13 | -0.349 (inactive) | 0.141 | 0.218 | 0.135 | 0.572 | 0.505 | 0.887 | 0.872 | 0.048 | 0.163 | 1.58 | 1.14 | -0.0758 | 0.284 | 0.561 | 0.745 | 2.51
11 | COc1ccc(C#Cc2ccc3c(c2)[C@]2(C(=O)N3)[C@H](c3ccc(O)cc3)N3[C@H](c4ccccc4)[C@H](c4ccccc4)OC(=O)[C@H]3[C@@H]2C(=O)N2CCN(c3ncccn3)CC2)cc1 | 0.595 | 0.762 | 0.657 | -0.835 (inactive) | 0.388 | 0.424 | 0.0077 | 0.219 | -0.0775 | 0.0381 | 0.778 | -1.15 | -0.0042 | 1.95 | 0.707 | 0.0236 | 0.842 | 0.353 | 1.28 | 1.75
